Measured values as given in PubChem BioAssay (NCATS).
Results filed as inconclusive are left out. Activity calls are given as the source filed them. Calls follow the shape of the dose curve; as a rule, active = well fitted curve in the direction sought with a large enough effect; inconclusive = small, poorly fitted or top-dose-only effect, or another doubt; inactive = no such curve, though single readings can be large; an effect the other way counts as inactive or inconclusive.
Potency is read from the fitted curve at half-maximal effect.

Experiment: qHTS of pediatric cancer cell lines to identify multiple opportunities for drug repurposing: Primary screen for DAOY cells (AID 1347090); also: nearly all actives have a fitted effect of over 55% in size
Conditions: DAOY medulloblastoma viability, CellTiter-Glo luminescence, 48 h; series mostly up to 46 µM
How it was run: (§1)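 Viability measured as metabolically active cells via CellTiter-Glo luminescence following 48 hours of compound exposure, 11-point dilutions in confirmatory testing. 500-1,000 cells/well plated 5 hours before dosing; controls were DMSO and 2.3 µM bortezomib.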
In the case of `COc1cc(OC2CCN(C)CC2)ccc1Nc1ncc2c(n1)n(C1CCCC1)c(=O)n2C`, the Potency is reported as 23.5 µM (active). For `Cn1cc(-c2ccncc2)c(-c2ccc(OCc3ccc4ccccc4n3)cc2)n1`, the Potency was 4.69 µM (active). With `COC(=O)[C@]12CCC(C)(C)C[C@@H]1[C@@H]1C(=O)C=C3[C@@]4(C)C=C(C#N)C(=O)C(C)(C)[C@@H]4CC[C@@]3(C)[C@]1(C)CC2` the Potency was 0.59 µM (active). For `N#CCNC(=O)c1ccc(-c2ccnc(Nc3ccc(N4CCOCC4)cc3)n2)cc1`, the Potency was 14.8 µM (active). In the case of `CN(C)CCCN=c1c2ccccc2n(C)c2[nH]c(=O)n(C)c(=O)c12`, the Potency is reported as 23.5 µM (active). In the case of `COc1cc2c(Oc3ccc4[nH]c(C)cc4c3F)ncnc2cc1OCCCN1CCCC1`, the Potency is reported as 18.7 µM (active). For `NCC(=O)Nc1ccc(-n2nc(C(F)(F)F)cc2-c2ccc3c(ccc4ccccc43)c2)cc1`, the Potency was 23.5 µM (active). With `Cn1c2ccccc2c2c3c(c4c5ccccc5n(CCC#N)c4c21)CNC3=O` the Potency was 5.9 µM (active). In the case of `Cc1cc(Nc2cc(CN3CCOCC3)c3nc(C)c(Cc4ccc(Cl)cc4F)n3n2)n[nH]1`, the Potency is reported as 23.5 µM (active). For `COCCOc1ccc2c(c1)ncn2-c1ccc2cccc(N3CCC(N)CC3)c2n1`, the Potency was 23.5 µM (active). For `Cc1cn2c(-c3cn[nH]c3)cnc2c(Nc2ccc(C(=O)N3CCNCC3)cc2F)n1`, the Potency was 18.7 µM (active). For `Nc1nccc(Oc2ccc(NC(=O)c3c[nH]cc(-c4ccc(F)cc4)c3=O)cc2F)c1Cl`, the Potency was 14.8 µM (active). For `NC(=O)c1c(OCc2c(F)cc(Br)cc2F)nsc1NC(=O)NCCCCN1CCCC1`, the Potency was 23.5 µM (active). In the case of `C=CC(=O)Nc1cccc(Oc2nc(Nc3ccc(N4CCN(C)CC4)cc3OC)ncc2Cl)c1`, the Potency is reported as 0.0372 µM (active). With `CN(C1CCc2c(c3ccccc3n2CC(=O)O)C1)S(=O)(=O)c1ccc(F)cc1` (configuration not stated) the Potency was 5.9 µM (active). In the case of `Cc1cc(Nc2ncnc3ccc(-c4ccc(CNCCS(C)(=O)=O)o4)cc23)ccc1Oc1ccn2ncnc2c1`, the Potency is reported as 9.35 µM (active). For `O=C(O)c1ccc2cc(-c3ccc(O)c(C45CC6CC(CC(C6)C4)C5)c3)ccc2c1`, the Potency was 0.469 µM (active). In the case of `Nc1cccc(-c2cc3c(Oc4cccc(O)c4)ncnc3[nH]2)c1`, the Potency is reported as 7.43 µM (active).

Experiment: qHTS of pediatric cancer cell lines to identify multiple opportunities for drug repurposing: Primary screen for SJ-GBM2 cells (AID 1347091)
Conditions: SJ-GBM2 viability, CellTiter-Glo luminescence, 48 h; series mostly up to 46 µM
How it was run: as §1
In the case of `CC(C)=CCCC(C)=CCCC(C)=CCSc1ccccc1C(=O)O`, the Potency is reported as 0.833 µM (active). With `COc1cc(OC2CCN(C)CC2)ccc1Nc1ncc2c(n1)n(C1CCCC1)c(=O)n2C` the Potency was 16.6 µM (active). In the case of `Fc1cc(-c2cccc3ncc(-c4cnn(C5CCNCC5)c4)nc23)cc(F)c1CN1CCOCC1`, the Potency is reported as 16.6 µM (active). With `CN(C)CCCN=c1c2ccccc2n(C)c2[nH]c(=O)n(C)c(=O)c12` the Potency was 1.87 µM (active). In the case of `Cn1c(=O)n(-c2ccc(C(C)(C)C#N)cc2)c2c3cc(-c4cnc5ccccc5c4)ccc3ncc21`, the Potency is reported as 0.0662 µM (active). In the case of `COc1cc2c(Oc3ccc4[nH]c(C)cc4c3F)ncnc2cc1OCCCN1CCCC1`, the Potency is reported as 6.62 µM (active). With `O=C(Nc1nc2cccc(-c3ccc(CN4CCS(=O)(=O)CC4)cc3)n2n1)C1CC1` the Potency was 18.7 µM (active). With `O=C(CCCCCCC(=O)Nc1ccc([C@H]2O[C@@H](CSc3nc(-c4ccccc4)c(-c4ccccc4)o3)C[C@@H](c3ccc(CO)cc3)O2)cc1)NO` the Potency was 14.8 µM (active). In the case of `CCN1CCN(CC(=O)Nc2ccc(-c3cccc4c(=O)cc(N5CCOCC5)oc34)c3sc4ccccc4c23)CC1`, the Potency is reported as 0.743 µM (active). In the case of `NC1(Cc2ccc(Cl)cc2)CCN(c2ncnc3[nH]ccc23)CC1`, the Potency is reported as 5.26 µM (active). For `Cn1c2ccccc2c2c3c(c4c5ccccc5n(CCC#N)c4c21)CNC3=O`, the Potency was 0.59 µM (active). In the case of `COCCOc1ccc2c(c1)ncn2-c1ccc2cccc(N3CCC(N)CC3)c2n1`, the Potency is reported as 11.8 µM (active). For `NC(=O)c1c(OCc2c(F)cc(Br)cc2F)nsc1NC(=O)NCCCCN1CCCC1`, the Potency was 20.9 µM (active). With `CC1(O)CC(c2nc(-c3ccc4ccc(-c5ccccc5)nc4c3)c3c(N)nccn23)C1` (configuration not stated) the Potency was 10.5 µM (active). In the case of `COC(=O)Nc1ccc(-c2nc(N3CCOCC3)c3cnn(C4CCN(Cc5cccnc5)CC4)c3n2)cc1`, the Potency is reported as 0.743 µM (active). In the case of `COc1cc(-c2nn(C3CCC(N4CCN(C(C)=O)CC4)CC3)c3ncnc(N)c23)ccc1NC(=O)c1cc2ccccc2n1C` (configuration not stated), the Potency is reported as 1.87 µM (active). For `Nc1cccc(-c2cc3c(Oc4cccc(O)c4)ncnc3[nH]2)c1`, the Potency was 20.9 µM (active). With `COc1cccc(-c2ccc(NC(=O)C3=C(C(=O)O)CCC3)c(F)c2)c1` the Potency was 11.8 µM (active).

Experiment: qHTS of pediatric cancer cell lines to identify multiple opportunities for drug repurposing: Primary screen for A673 cells (AID 1347092); also: nearly all actives have a fitted effect of over 45% in size
Conditions: A673 Ewing sarcoma viability, CellTiter-Glo ATP luminescence, 48 h; series mostly up to 46 µM
How it was run: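 Cells are plated, rested 5 h, dosed by pintool, incubated 48 h, then lysed with CellTiter-Glo and read by luminescence. DMSO is the neutral control; bortezomib at 2.3 uM final is the positive control.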
With `CC(C)=CCCC(C)=CCCC(C)=CCSc1ccccc1C(=O)O` the Potency was 5.9 µM (active). In the case of `Fc1cc(-c2cccc3ncc(-c4cnn(C5CCNCC5)c4)nc23)cc(F)c1CN1CCOCC1`, the Potency is reported as 18.7 µM (active). With `Cn1cc(-c2ccncc2)c(-c2ccc(OCc3ccc4ccccc4n3)cc2)n1` the Potency was 3.72 µM (active). For `N#CCNC(=O)c1ccc(-c2ccnc(Nc3ccc(N4CCOCC4)cc3)n2)cc1`, the Potency was 7.43 µM (active). With `COc1cc2c(Oc3ccc4[nH]c(C)cc4c3F)ncnc2cc1OCCCN1CCCC1` the Potency was 18.7 µM (active). With `O=C(Nc1nc2cccc(-c3ccc(CN4CCS(=O)(=O)CC4)cc3)n2n1)C1CC1` the Potency was 11.8 µM (active). For `O=C(CCCCCCC(=O)Nc1ccc([C@H]2O[C@@H](CSc3nc(-c4ccccc4)c(-c4ccccc4)o3)C[C@@H](c3ccc(CO)cc3)O2)cc1)NO`, the Potency was 4.69 µM (active). In the case of `CCN1CCN(CC(=O)Nc2ccc(-c3cccc4c(=O)cc(N5CCOCC5)oc34)c3sc4ccccc4c23)CC1`, the Potency is reported as 2.35 µM (active). In the case of `NCC(=O)Nc1ccc(-n2nc(C(F)(F)F)cc2-c2ccc3c(ccc4ccccc43)c2)cc1`, the Potency is reported as 23.5 µM (active). In the case of `Cc1cccc(C=NNc2cc(N3CCOCC3)nc(OCCc3ccccn3)n2)c1`, the Potency is reported as 7.43 µM (active). For `Cn1c2ccccc2c2c3c(c4c5ccccc5n(CCC#N)c4c21)CNC3=O`, the Potency was 0.935 µM (active). In the case of `Cc1cc(Nc2cc(CN3CCOCC3)c3nc(C)c(Cc4ccc(Cl)cc4F)n3n2)n[nH]1`, the Potency is reported as 5.9 µM (active). In the case of `COCCOc1ccc2c(c1)ncn2-c1ccc2cccc(N3CCC(N)CC3)c2n1`, the Potency is reported as 4.69 µM (active). In the case of `Cc1cn2c(-c3cn[nH]c3)cnc2c(Nc2ccc(C(=O)N3CCNCC3)cc2F)n1`, the Potency is reported as 14.8 µM (active). With `Nc1nccc(Oc2ccc(NC(=O)c3c[nH]cc(-c4ccc(F)cc4)c3=O)cc2F)c1Cl` the Potency was 5.9 µM (active). In the case of `NC(=O)c1c(OCc2c(F)cc(Br)cc2F)nsc1NC(=O)NCCCCN1CCCC1`, the Potency is reported as 18.7 µM (active). For `CC(=O)c1c(C)c2cnc(Nc3ccc(N4CCNCC4)cn3)nc2n(C2CCCC2)c1=O`, the Potency was 14.8 µM (active). With `CC1(O)CC(c2nc(-c3ccc4ccc(-c5ccccc5)nc4c3)c3c(N)nccn23)C1` (configuration not stated) the Potency was 23.5 µM (active). With `CN(C1CCc2c(c3ccccc3n2CC(=O)O)C1)S(=O)(=O)c1ccc(F)cc1` (configuration not stated) the Potency was 0.935 µM (active). In the case of `Cc1cc(Nc2ncnc3ccc(-c4ccc(CNCCS(C)(=O)=O)o4)cc23)ccc1Oc1ccn2ncnc2c1`, the Potency is reported as 0.235 µM (active). With `O=C(O)c1ccc2cc(-c3ccc(O)c(C45CC6CC(CC(C6)C4)C5)c3)ccc2c1` the Potency was 2.35 µM (active). With `COc1cc(-c2nn(C3CCC(N4CCN(C(C)=O)CC4)CC3)c3ncnc(N)c23)ccc1NC(=O)c1cc2ccccc2n1C` (configuration not stated) the Potency was 0.235 µM (active). For `Cc1cc(CN2CCN(c3c(Br)cnc4nc(-c5ccc(N6CCN(C)CC6)cc5)[nH]c34)CC2)no1`, the Potency was 23.5 µM (active). For `Nc1cccc(-c2cc3c(Oc4cccc(O)c4)ncnc3[nH]2)c1`, the Potency was 14.8 µM (active). In the case of `COc1cc(C(=O)N2CCC(N3CCN(C)CC3)CC2)ccc1Nc1ncc2c(n1)N(C)c1ccccc1C(=O)N2C`, the Potency is reported as 11.8 µM (active). In the case of `COc1cccc(-c2ccc(NC(=O)C3=C(C(=O)O)CCC3)c(F)c2)c1`, the Potency is reported as 5.9 µM (active).
